Among all 320,000 compounds or so, about 9,100 (2.8%) were called active. A call without a number means that no potency is given here. Roughly 3% stayed inconclusive and do not appear here. Calls come from the whole dose curve; as a rule, active = well fitted activation curve with a large enough effect; inconclusive = small, poorly fitted or top-dose-only effect; inactive = no such curve, though single readings can be large or run the other way. This excerpt belongs to a sample that is enriched for actives.
Assay: qHTS Assay for Rab9 Promoter Activators; note: nearly all actives have a fitted effect of over 60% in size
Details: Huh7 Rab9 promoter-luciferase reporter, luminescence, 24 h; series mostly up to 9.22 µM
Outline: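 Quantitative HTS format; Huh7 Rab9-luciferase reporter cells (1500/well) receive compound 2 h post-plating, incubate 24 h at 37 °C, then get luciferase reagent for 10 min before luminescence reading.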
Potency is the fitted concentration of half-maximal effect.

| SMILES | Potency |
| --- | --- |
| COc1ccc(/C(C)=N/Nc2cc(C(F)(F)F)ccc2Cl)c(OC)c1 | inactive |
| N#CCC(=O)Nc1ccc(C(=O)OCC(=O)Nc2sc3c(c2C#N)CCCC3)cc1 | inactive |
| Clc1ccc(Cc2nnc(-c3cccs3)o2)cc1 | inactive |
| Cc1cc(C)c(C#N)c(SCC(=O)N(CC(C)C)C2CCS(=O)(=O)C2)n1 (centres undefined) | inactive |
| CCCCc1ccc(NS(=O)(=O)c2cccc(C(=O)N3CCCN(C)CC3)c2)cc1 | inactive |
| CCN(c1cccc(C)c1)S(=O)(=O)c1ccc(-c2coc(C)n2)cc1 | inactive |
| O=C(O)c1cccc(N2C(=O)Nc3ccccc3N2O)c1 | inactive |
| CC(=O)Nc1ccc(NC(=O)CCN2C(=O)C3CC=CCC3C2=O)cc1 (centres undefined) | inactive |
| Cc1ccn2cc(C(=O)NC3CCN(Cc4ccccc4)CC3)nc2c1 | inactive |
| N/C(=N\OC(=O)/C=C/c1ccccc1)c1ccc(Br)cc1 | inactive |
| CC/C(Cc1ccccc1)=N/NC(=O)CCn1nnc2ccccc21 | inactive |
| CC(=O)Nc1ccc(NC(=S)NC(=O)/C=C/c2ccccc2)cc1 | inactive |
| CCn1nc(C(=O)NNC(=O)C2CSC3(C)CCC(=O)N23)c2ccccc2c1=O (centres undefined) | inactive |
| COc1ccc(NC(=S)N2N=CCC2c2ccccc2)cc1 (centres undefined) | 3.16 µM (active) |
| CC(=O)Nc1cccc(C(=O)OCC(=O)Nc2nnc(-c3ccccc3)o2)c1 | inactive |
| CCOC(=O)C1=C(COC(=O)[C@H](C)NS(=O)(=O)c2ccccc2F)NC(=O)NC1C (some centres undefined) | inactive |
| CCN(CC(=O)Nc1c(F)cccc1F)C(=O)c1ccc(-c2ccc(C(C)=O)cc2)o1 | inactive |
| Cc1ccc(NC(=O)CNCc2ccccn2)cc1S(=O)(=O)N(C)C | inactive |
| Cc1nnc(NC(=O)c2ccc3nccnc3c2)s1 | inactive |
| O=C(NNc1ncnc2c1cnn2-c1ccccc1)c1ccco1 | inactive |
| COc1ccc(-c2noc(CN(C)S(=O)(=O)c3ccc(C)cc3)n2)cc1 | inactive |
| CCOc1cccc(NC(=O)CC#N)c1 | inactive |
| CCCc1ccc(C(=O)COC(=O)CN2C(=O)NC3(CCCCC3C)C2=O)cc1 (centres undefined) | inactive |
| CCN(CC)S(=O)(=O)c1cc(C(=O)Nc2cc(S(=O)(=O)N3CCOCC3)ccc2N2CCCC2)ccc1F | inactive |
| CC(C)C(NC(=O)c1c(F)cccc1F)C(=O)NCc1ccncc1 (centres undefined) | inactive |

| SMILES | Potency |
| --- | --- |
| O=C(c1ccc(F)cc1)N1CCCC(c2nc(-c3cccs3)no2)C1 (centres undefined) | inactive |
| O=C(CCNC(=O)c1ccccc1Cl)NCc1ccco1 | inactive |
| O=C(COC(=O)C1(c2ccc(F)cc2)CCCC1)N1CCNC1=O | inactive |
| COC(=O)c1ccc(NC(=O)c2ccco2)cc1 | 2.82 µM (active) |
| CN(C(=O)c1ccccn1)c1nnc(-c2ccccn2)s1 | 3.55 µM (active) |
| O=C(COC(=O)c1cc(=O)[nH]c2ccccc12)NCc1cccc(Cl)c1 | inactive |
| CN(C)CCn1c(=S)[nH]c2ccc(Cl)cc2c1=O | inactive |
| COc1ccc(CN2C(=O)C(C)S/C2=N/N=C/c2ccco2)cc1 (centres undefined) | 2.82 µM (active) |
| CC(=O)c1cc(C#N)c(N2CC(C)OC(C)C2)nc1C (centres undefined) | inactive |
| CC(=O)Nc1ccc(Nc2cc(C)nc(Nc3ccc(NC(C)=O)cc3)n2)cc1 | inactive |
| Cc1cccc(NC(=O)CN2CCN(C(=O)C3CCN(C(=O)/C=C/c4ccccc4)CC3)CC2)c1C | inactive |
| Cc1ccc(C(=O)Cc2nnc(C)s2)cc1 | 2.82 µM (active) |
| CCOc1ccc(OCc2cccc(C(=O)N(CC)CC)c2)cc1 | 0.141 µM (active) |
| O=C(NCC1(N2CCCCC2)CCCCC1)c1ccc(NS(=O)(=O)c2ccc(F)cc2)cc1 | inactive |
| Cc1ccc(-n2ncc3c(Nc4cccc(C(=O)O)c4)ncnc32)cc1 | 0.355 µM (active) |
| CCn1c(SCC(=O)Nc2nccs2)nnc1-c1ccco1 | inactive |
| O=C1c2cccc(OCC(=O)N3N=C(c4cccs4)CC3c3ccc(F)cc3)c2CCN1Cc1ccccc1 (centres undefined) | inactive |
| C=CCN1CCN(C(=O)CCCc2ccccc2)CC1 | 0.1 µM (active) |
| CCCCN(C(=O)C(CCSC)N1C(=O)c2ccccc2C1=O)c1c(N)n(CCC)c(=O)[nH]c1=O (centres undefined) | inactive |
| CN(CC(=O)Nc1ccc(Cl)c(C(F)(F)F)c1)C(=O)CCC(=O)c1ccccc1 | inactive |
| Cc1ccc(/C=C/C(=O)OCC(=O)Nc2cccnc2Cl)cc1 | inactive |
| Cc1ccnc(NC(=O)CNC(=O)c2ccccc2)c1 | inactive |
| S=C(NCc1ccc(Cl)cc1)NC1CCCCC1 | inactive |
| COc1ccc(S(=O)(=O)N2CCOCC2)cc1NC(=O)c1ccc(OCC(C)C)c(OC)c1 | inactive |
| CC(=O)Nc1ccc(-c2nc3ccccc3o2)cc1 | 1 µM (active) |

| SMILES | Potency |
| --- | --- |
| Cc1cccc(NC(=O)NC(=S)NC(=O)c2ccccc2)c1 | inactive |
| Clc1ccc(Nc2nc(-c3cccs3)cs2)nc1 | 3.16 µM (active) |
| COc1cccc(C(=O)Nc2ccc(N3CCCC3)cc2)c1 | 1.12 µM (active) |
| COc1cccc(COc2ccc(N(C)S(=O)(=O)c3ccccc3)cc2)c1 | inactive |
| COc1ccc(S(=O)(=O)Nc2cc(C)on2)cc1NC(C)=O | inactive |
| Cc1ccc(C(=O)CSc2nc3ccccc3c(=O)n2N)o1 | 3.55 µM (active) |
| Cc1cc(C(=O)COc2ccc(Br)cc2F)c(C)n1C1CC1 | inactive |
| O=C(NNC(=O)c1ccc(-n2cncn2)c([N+](=O)[O-])c1)c1ccccc1 | inactive |
| COc1ccc(N(CCC(=O)NCCc2ccccc2)S(=O)(=O)c2ccc(C)cc2C)cc1 | inactive |
| Cc1ccn(CCC(=O)N2c3ccccc3CC2C)n1 (centres undefined) | inactive |
| COc1cccc(-c2noc(C3CCCN(C(=O)c4ccc(F)cc4)C3)n2)c1 (centres undefined) | inactive |
| Cc1cccc2cc3c(N)c(C(=O)N4CCCc5ccccc54)sc3nc12 | inactive |
| CC(Oc1ccc(F)cc1F)C(=O)/C=C/N(C)C (centres undefined) | inactive |
| CN(Cc1cccnc1)C(=O)c1cc(COc2ccc3ncccc3c2)on1 | inactive |
| O=C(NCCC1=CCCCC1)c1ccc(-n2cncn2)cc1 | 3.16 µM (active) |
| Cc1ccsc1C(=O)OCC(=O)Nc1cccc(F)c1 | inactive |
| O=S(=O)(c1ccc(Cl)cc1)c1nc(-c2ccccc2F)oc1NCCN1CCOCC1 | inactive |
| O=C(Nc1ccn(Cc2ccccc2)n1)c1n[nH]c([N+](=O)[O-])c1Cl | 0.355 µM (active) |
| O=C(Nc1ccc(Cl)cc1)c1cccc(OC(=S)N2CCOCC2)c1 | inactive |
| COc1ccccc1-c1cc(C(=O)N2CCCCC2)no1 | 3.55 µM (active) |
| Cc1ccc(C(CC(=O)O)NC(=O)c2ccc(S(=O)(=O)N3CCCC3)cc2)cc1 (centres undefined) | inactive |
| Cc1ccc2c(c1)C1CN(C)CCC1N2S(=O)(=O)c1cccc(F)c1 (centres undefined) | inactive |
| O=C(CCNC(=O)c1ccc(Br)cc1)NCCCc1ccccc1 | inactive |
| Cc1ccc(NC(=O)CN(C)S(=O)(=O)c2cnc[nH]2)cc1C | inactive |

From PubChem BioAssay AID485297 (National Center for Advancing Translational Sciences (NCATS), 2010)
